This is part of a sample that, as a whole, favours compounds with a hit. Of some 83,000 tested, about 20% had one in any assay.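 The endpoint reported here, percent growth, reads 100 for growth as untreated, 0 for no net growth and -100 for all cells dead.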 Unmarked numbers belong to inactive results. Active and inactive are the calls of the source. Rule for the calls: active = growth percent below 10; inactive = the rest.
Assays:
Test in all cases: NCI-60 one-dose screen, 48 h (100 = growth as untreated, 0 = no growth, -100 = all killed)
Conditions in all cases: 10 µM unless noted
NCI-H23 lung = tested on: NCI-H23 lung
NCI-H226 lung = tested on: NCI-H226 lung
NCI-H322M lung = tested on: NCI-H322M lung
HOP-62 NSCLC = tested on: HOP-62 NSCLC
NCI-H460 lung = tested on: NCI-H460 lung
NCI-H522 lung = tested on: NCI-H522 lung
A549/ATCC NSCLC = tested on: A549/ATCC NSCLC
786-0 renal = tested on: 786-0 renal
COLO 205 colon = tested on: COLO 205 colon
DU-145 prostate = tested on: DU-145 prostate
K-562 leukemia = tested on: K-562 leukemia
MALME-3M melanoma = tested on: MALME-3M melanoma
MDA-MB-231 breast = tested on: MDA-MB-231 breast
SF-268 CNS = tested on: SF-268 CNS
SF-295 CNS = tested on: SF-295 CNS
SF-539 CNS = tested on: SF-539 CNS
UACC-257 melanoma = tested on: UACC-257 melanoma
M14 melanoma = tested on: M14 melanoma
HCT-15 colon = tested on: HCT-15 colon
RXF 393 renal = tested on: RXF 393 renal

Compound	growth (NCI-H23 lung) [%]	growth (NCI-H226 lung) [%]	growth (NCI-H322M lung) [%]	growth (HOP-62 NSCLC) [%]	growth (NCI-H460 lung) [%]	growth (NCI-H522 lung)	growth (A549/ATCC NSCLC) [%]	growth (786-0 renal) [%]	growth (COLO 205 colon)	growth (DU-145 prostate) [%]	growth (K-562 leukemia)	growth (MALME-3M melanoma) [%]	growth (MDA-MB-231 breast)	growth (SF-268 CNS) [%]	growth (SF-295 CNS) [%]	growth (SF-539 CNS) [%]	growth (UACC-257 melanoma) [%]	growth (M14 melanoma) [%]	growth (HCT-15 colon)	growth (RXF 393 renal) [%]
COc1ccc(Nc2nccc(N3CCN(c4c5ccc(Cl)cc5nc5ccc(OC)cc45)CC3)n2)cc1	95.7	93.8	83.5	95.6	85.8	-58.3% (active)	75.2	60	61.1%	86.6	25.4%	46	61.3%	66.7	78.6	92.8	102	88.4	36.9%	–
CSc1nnc(C2=CC(=O)c3ccccc3C2=O)n1-c1ccccc1	83.9	85.5	91.1	100	83.6	64.5%	76.3	95.2	110%	104	-0.209% (active)	84.9	93.2%	92	85.8	98.1	86.7	92	95.3%	–
Oc1ccccc1C=Nc1ccccc1N=Cc1ccccc1O.[Cu+2]	33.1	71.1	51.1	66	84.1	14.9%	66	90.9	83.7%	68.5	36.7%	–	63.5%	75.2	68.6	76	45.4	65.2	56.5%	104
CCN(CC)CCCNCCCNc1cc(OC)cc2cccnc12	94.2	81.9	81	92.3	103	93.1%	92.4	94.4	24.6%	104	89.9%	108	–	90.3	99.2	84.6	107	–	83.9%	70.6
CCCCCCC(C)(O)c1ccccc1 (stereo not drawn)	102	106	126	105	110	100%	110	108	114%	118	101%	–	109%	107	125	110	115	105	110%	124
CC/C=C\C=C/C(=O)N/C=C/CC1Cc2cccc(O)c2C(=O)O1 (stereo not drawn)	77.1	110	119	65.5	130	55.2%	84.8	81.5	94.2%	76.4	25.9%	98.8	64.3%	119	262	38.3	86.7	44.2	80.3%	–
CCCCCCCC1(C)NC(=O)NC1=O (stereo not drawn)	132	113	119	102	104	99.6%	122	108	120%	115	90.6%	126	116%	106	124	97.6	114	106	113%	–
CN1CCN(CC(=O)Nc2nc3c(s2)Nc2cc(Cl)c(Cl)cc2NC3=O)CC1	106	96.1	94.1	98.3	104	77%	95.9	99.2	107%	117	81.3%	107	123%	111	108	107	87.9	–	104%	–
C/C(=C\CCc1ccoc1)CC/C=C(\C)CCCN1CCC(CO)CC1	74.8	74.9	74.9	83	53.8	54.6%	65.9	48.5	-21.4% (active)	80.8	-15.8% (active)	11	50%	79.2	47.4	48.9	49	36.3	25.5%	–
COC(=O)CCC1=C(CC(=O)OC)C(C)=N/C1=C\c1[nH]c(-c2ccc[nH]2)cc1OC	49.4	54.5	53.3	46.1	19.1	-7% (active)	18	50.2	30.5%	36.9	-3.71% (active)	–	-12.2% (active)	44.8	39.3	38.8	32.5	17.2	8.89% (active)	52.8
Clc1ccc(-c2nc(-c3cccs3)no2)c(Cl)c1	92.6	88.7	120	84.9	92.1	91.4%	91.4	97.4	106%	99.3	96.1%	103	–	99.2	107	108	76.2	100	73.5%	107
O=[N+]([O-])c1ccc(N/N=C/c2c(O)ccc3ccccc23)nc1	61.4	89	19.7	45.6	24.2	18.5%	49.2	59.2	73.1%	39.4	31.7%	–	47.5%	45.8	25.1	46	29.5	65.3	24.5%	67.1
CCc1ccc(CCN2C(=O)c3ccccc3C2=O)nc1	112	100	108	102	103	118%	106	106	118%	118	95.8%	102	98.5%	103	104	91.6	95.6	110	113%	–
COc1ccc(/C(=C2\O[C@@H]([C@H](O)CO)[C@H]3OC(C)(C)O[C@@H]23)c2cc(OC)c(OC)c(OC)c2)cc1O	89.8	110	109	88.4	107	57.5%	89.4	94.3	126%	87.1	12.6%	75.7	97%	71.1	92.5	68.2	97.9	47.7	62.2%	–
CC(=O)NC1(C(=O)O)CCCC1	133	113	130	117	109	103%	126	110	125%	126	96.6%	135	119%	111	110	104	100	110	112%	–
